Assay outcomes deposited in PubChem by National Center for Advancing Translational Sciences (NCATS).
Shiga inhibitor: A qHTS for Small Molecule Inhibitors of Shiga Toxin; Vero cells, Shiga toxin protein synthesis inhibition reporter; 290,000 tested, 9.2% active; AID 2315, 2010; inhibition, % at 38.7 µM; in the data active = inhibition mostly above about 28%, no sharp cut-off; inactive = mostly below about 43%
Sm TGR inh: qHTS Assay for the Inhibitors of Schistosoma Mansoni Peroxiredoxins | Schistosoma mansoni thioredoxin glutathione reductase (TGR), Q962Y6 | purified TGR, DTNB reduction, TNB absorbance 405 nm | Potency, µM (titrated, usually from 114 µM), actives largely listed as inhibitors | 360,000 tested, 3% active; also: nearly all actives have a fitted effect of over 60% in size
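TGR 20 nM + NADPH 100 uM (dispensed conc.), cpd preinc 15 min RT; start with NADPH (500 uM addition) then DTNB (15 mM addition). Kinetic TNB absorbance, 405 nm filter. Four-parameter Hill fit across titration.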
CHX counter: Cycloheximide Counterscreen for Small Molecule Inhibitors of Shiga Toxin; cell reporter, cycloheximide protein synthesis inhibition counterscreen; max response, %; 300,000 tested, 12% active; in the data active = max response mostly above about 13%, no sharp cut-off; inactive = mostly below about 14%; also: read at 38.3 µM for the half of the compounds with a filed dose
TbPYK inhibitor: qHTS of Trypanosoma Brucei Inhibitors; TbPYK enzyme, Kinase-Glo Plus ATP luminescence, 45 min; pyruvate kinase (Trypanosoma brucei), Q57TT1; 410,000 tested, 0.12% active; Potency, µM (titrated, usually from 76.8 µM), actives largely listed as inhibitors; also: nearly all actives have a fitted effect of over 50% in size
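Quantitative HTS: titrated library compounds versus trypanosomal pyruvate kinase in TEA buffer (pH 7.2) containing KCl, MgCl2, BSA and Tween-20. Reactions were initiated with ADP, 130 uM final. Kinase-Glo Plus luminescence was read after 45 min at RT.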
LmPK inh: qHTS Assay for Inhibitors of Leishmania Mexicana Pyruvate Kinase (LmPK); 290,000 tested, 0.37% active; Potency, µM (series often up to 57.5 µM), hits mostly inhibitors; purified LmPK, Kinase-Glo ATP luminescence, 1 h
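Screened at intermediate enzyme activity to detect both inhibitors and activators: LmPK at 0.1 nM, with a 0.5 nM enzyme column as activation reference. PEP 0.5 mM, ADP 0.1 mM; ATP detected by luminescence after 1 h.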
FBPA Giardia inh: qHTS Assay for Inhibitors of Fructose-1,6-bisphosphate Aldolase from Giardia Lamblia; Potency, µM (doses to about 59.6 µM), most hits filed as inhibitors; purified Giardia FBPA; 290,000 tested, 0.71% active; A8B2U2; also: nearly all actives have a fitted effect of over 55% in size
Target sequence (A8B2U2 whole entry, looked up): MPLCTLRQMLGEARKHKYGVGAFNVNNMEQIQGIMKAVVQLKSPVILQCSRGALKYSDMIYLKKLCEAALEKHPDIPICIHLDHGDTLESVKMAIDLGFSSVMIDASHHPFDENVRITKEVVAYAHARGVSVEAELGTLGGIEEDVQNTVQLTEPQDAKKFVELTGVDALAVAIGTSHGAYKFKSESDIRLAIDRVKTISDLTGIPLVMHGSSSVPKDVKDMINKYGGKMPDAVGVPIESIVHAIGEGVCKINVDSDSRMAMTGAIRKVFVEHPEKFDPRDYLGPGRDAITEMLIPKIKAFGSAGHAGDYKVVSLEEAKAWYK
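Giardia FBPA (40 nM reagent) was preincubated 10 min at RT with compound (up to 57.5 uM final), then substrate plus GAPDH/TPI/NAD/arsenate coupling system with diaphorase/resazurin was added; resorufin fluorescence (525/598 nm) was read after 20 min.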
Of the large screens only hits and unclear results are named; the others gave an inactive call. The entries come from a sample that favours hits as a whole. Unless noted, calls follow the shape of the dose curve; as a rule, active = well fitted curve in the direction sought with a large enough effect; inconclusive = small, poorly fitted or top-dose-only effect, or another doubt; inactive = no such curve, though single readings can be large; an effect the other way counts as inactive or inconclusive.

CC(C)(C)c1ccc(C(=O)Nc2sc3c(c2C(=O)O)CCC3)cc1	FBPA Giardia inh inconclusive
CCCCOC(=O)Nc1ccc(C(N)=O)cc1	Shiga inhibitor 76, CHX counter 37
COCC(C)n1c(C)cc(C(=O)CSc2nnc(N)s2)c1C (stereo not drawn)	CHX counter 24
Cc1nc(N2CCOCC2)c2cc(-c3ccccc3)sc2n1	CHX counter 14
COc1ccc(C(=O)CCc2ccc(OC)c(OC)c2)cc1	none (no result: Shiga inhibitor, Sm TGR inh, CHX counter, LmPK inh, FBPA Giardia inh)
N#C/C(=C\c1c[nH]c2ccccc12)C(=O)NCC1CCCO1 (stereo not drawn)	Shiga inhibitor 54, CHX counter 31
Cc1ccc(SCC(Cc2ccccc2)N2CCN(CCc3ccccc3)CCC2=O)cc1 (stereo not drawn)	none (no result: Sm TGR inh, TbPYK inhibitor, LmPK inh)
COc1ccc(C(=O)Nc2ccc(N3CCCC3)cc2)cc1	Sm TGR inh 56µM
CCOc1cc(C=O)ccc1OCCCN1C(=O)NC(C)(C)C1=O	none
Cc1ccc(S(=O)(=O)N(CC(=O)Nc2cccnc2)c2cc(Cl)ccc2C)cc1	none (no result: Shiga inhibitor, CHX counter, LmPK inh, FBPA Giardia inh)
COc1ccc(NC(=O)c2ccc(C)cc2)c(OC)c1	Shiga inhibitor 96, CHX counter 50
O=C(Nc1sc2c(c1C(=O)O)CCCC2)c1ccc(F)cc1	Shiga inhibitor 49, CHX counter 33, FBPA Giardia inh inconclusive
COc1ccc2nc(NC(=O)Nc3ccccc3)sc2c1	Shiga inhibitor 92, CHX counter 56
CCn1c(SCC(=O)Nc2ccc(N3CCOCC3)cc2)nnc1-c1ccco1	Sm TGR inh inconclusive (no result: Shiga inhibitor, CHX counter, LmPK inh, FBPA Giardia inh)
COCCSc1ncnc2c1oc1nc3c(cc12)COC(C)(C)C3	CHX counter 23
COc1ccc(OCc2cc(C(=O)NC(C)c3csc(C)n3)no2)c(Cl)c1 (stereo not drawn)	Shiga inhibitor 62, CHX counter 63
O=C(CCN1CCCC1=O)NC1CCCc2c1cnn2-c1ccc(F)cc1F (stereo not drawn)	CHX counter 15
CC(C)c1ccc(NC(=O)c2cc([N+](=O)[O-])ccc2N2CCOCC2)cc1	none (no result: FBPA Giardia inh)
O=C(COC(=O)c1ccc(Cl)s1)c1ccc[nH]1	Shiga inhibitor 73, CHX counter 27
CCCc1ccc(-c2cc(C(=O)NCCc3ccc(S(N)(=O)=O)cc3)c3ccccc3n2)cc1	Shiga inhibitor 95, CHX counter 54
COc1cc(CC(=O)Nc2ccc3nc(C)sc3c2)cc(OC)c1OC	none
COc1cc(C2c3c(oc4ccccc4c3=O)C(=O)N2Cc2ccc(C)cc2)ccc1O (stereo not drawn)	none (no result: Shiga inhibitor, CHX counter, LmPK inh, FBPA Giardia inh)
Cc1cccc(NC(=O)CCS(=O)(=O)c2ccc3c(c2)n(C)c(=O)c(=O)n3C)c1C	none (no result: Shiga inhibitor, CHX counter, LmPK inh, FBPA Giardia inh)
COc1ccc(-c2cn3cccc(C)c3n2)cc1F	Shiga inhibitor 113, CHX counter 57, LmPK inh inconclusive
COc1ccc(S(=O)(=O)NCCc2csc3nc(-c4ccc(Cl)cc4)nn23)cc1C	none (no result: Shiga inhibitor, CHX counter, LmPK inh, FBPA Giardia inh)
N#CCCCSc1nnnn1-c1cc(C(F)(F)F)cc(C(F)(F)F)c1	none (no result: Shiga inhibitor, Sm TGR inh, CHX counter, TbPYK inhibitor, LmPK inh)
Cc1ccc(C)c(OCC(=O)Nc2nc3ccc([N+](=O)[O-])cc3s2)c1	none
CCOCCc1nn2c(=O)cc(COC(=O)c3ccc(NC(=O)C(C)(C)C)cc3)nc2s1	none (no result: Shiga inhibitor, CHX counter, LmPK inh, FBPA Giardia inh)
CCOC(=O)Cn1nnnc1CN(Cc1ccccc1)Cc1cc2cc(CC)ccc2[nH]c1=O	none
CN(C)c1ccc(-c2cc(N(C)Cc3ccco3)ncn2)cc1	none (no result: Shiga inhibitor, Sm TGR inh, CHX counter, TbPYK inhibitor, LmPK inh)
O=C(CN1CCN(S(=O)(=O)c2ccc(Cl)cc2)CC1)Nc1ccc(F)cc1F	CHX counter 17
NC(=O)c1c(NC(=O)c2cccnc2)sc2c1CCCC2	Shiga inhibitor 72.6
CC(=O)c1c(C)[nH]c(C(=O)CSc2ccc(F)cc2)c1C	Shiga inhibitor 98, CHX counter 49
COc1ccc(CCNc2ncnc3c2nnn3Cc2ccccc2)cc1OC	none
CCC(C)(C)n1nnnc1C(c1cc2ccc(OC)cc2[nH]c1=O)N1CCc2ccccc21 (stereo not drawn)	Sm TGR inh 35µM, TbPYK inhibitor inconclusive
CCOc1ccc(CC(=O)Nc2c(C(=O)c3ccccc3)oc3ccc(Cl)cc23)cc1OCC	none (no result: Shiga inhibitor, CHX counter, LmPK inh, FBPA Giardia inh)
CC(C)OCCCn1c(=S)[nH]c2ncccc2c1=O	none
CC(=O)Nc1ccc2nc(CN3CCN(CC=C(C)C)C(CCO)C3)ccc2c1 (stereo not drawn)	Sm TGR inh 20µM
COC(=O)c1sccc1-c1ccc(/C=N/OCc2c(Cl)cccc2Cl)o1	none (no result: TbPYK inhibitor)
O=C1NCCN(Cc2ccc(Cl)c(F)c2)C1CC(=O)N1CCCO1 (stereo not drawn)	Sm TGR inh inconclusive, CHX counter 13
Cc1occc1C(=O)N/N=C/C1=C(N2CCOCC2)C(=C\c2ccc(Cl)cc2Cl)/CC1	Shiga inhibitor active, CHX counter 16
CC(c1ccc(F)cc1)n1c(Cn2ncc3ccccc3c2=O)n[nH]c1=S (stereo not drawn)	TbPYK inhibitor 12.6µM
CC(C)N1C(=O)CN(C2CCCCCC2)C(=O)C1c1ccccc1F (stereo not drawn)	Shiga inhibitor 187.1, CHX counter 59.6
N#Cc1cc([N+](=O)[O-])c(-n2nnc3ccccc32)c([N+](=O)[O-])c1	Sm TGR inh 14µM
Cc1cc2cc(C(c3nnnn3Cc3ccccc3)N3CCc4ccccc43)c(=O)[nH]c2cc1C (stereo not drawn)	Sm TGR inh 45µM, FBPA Giardia inh inconclusive
COc1cc(OC)cc(-n2nnnc2SCC(=O)N2CCCC2)c1	none
O=C(O)COc1ccc(CCNS(=O)(=O)c2ccccc2)s1	none (no result: Shiga inhibitor, Sm TGR inh, CHX counter, LmPK inh, FBPA Giardia inh)
COc1ccc(/C=N/NC(=O)OC(C)(C)C)cc1OC	Shiga inhibitor active, CHX counter 14
O=C(CCS(=O)(=O)c1ccccc1)Nc1nncs1	Sm TGR inh 20µM
